Assay [1] can be described thus: NCI Yeast Anticancer Drug Screen. Data for the rad50 strain (AID 155).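 Further: 0% = growth of vehicle-only cultures of the same strain.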 The settings on record: S. cerevisiae rad50 strain growth inhibition, hits give high values. Summed up: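 Cells are treated with compound, grown, and their growth is then scored against vehicle-only cultures of the same repair-deficient yeast strain.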
A short description of assay [2]: NCI Yeast Anticancer Drug Screen. Data for the mec2-1 strain (AID 157). The settings on record: S. cerevisiae mec2-1 strain, hits give high values. Summed up:
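Using mec2-1 yeast: add compound, measure growth, express inhibition versus vehicle-treated cultures.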

Assay [3] in a line: NCI Yeast Anticancer Drug Screen. Data for the sgs1 mgt1 strain (AID 161).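 Further: 0% = growth of cultures given vehicle only.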 The settings on record: S. cerevisiae sgs1 mgt1 strain, hits give high values. An outline of the steps: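 This yeast growth screen uses a strain with defined DNA-repair lesions; compound-treated growth is compared with vehicle-treated growth.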
Assay [4] is described as follows: NCI Yeast Anticancer Drug Screen. Data for the cln2 rad14 strain (AID 165).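 Further: 0% = growth equal to vehicle treated cultures.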 The settings on record: S. cerevisiae cln2 rad14 strain, hits give high values. Summed up: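 Yeast strain cln2 rad14, bearing defects in cell cycle control and DNA repair, serves as the test system; values reflect growth inhibition compared with vehicle.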
The nature of assay [5]: NCI Yeast Anticancer Drug Screen. Data for the mlh1 rad18 strain (AID 175). The settings on record: S. cerevisiae mlh1 rad18 strain growth inhibition, hits give high values. Summed up: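 Steps: expose repair-defective yeast to compound; measure growth; express inhibition against vehicle-treated controls.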
The nature of assay [6]: NCI Yeast Anticancer Drug Screen. Data for the bub3 strain (AID 167). The conditions noted are these: S. cerevisiae bub3 mutant strain, hits give high values. An outline of the steps:
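Part of a panel of yeast mutants defective in DNA damage repair or cell cycle regulation. Each strain is grown with compound, and inhibition is calculated relative to solvent-treated cultures.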

Where [7] appears, read: at 5.0 µM (retest, dose inferred, filed as 0.5).
Where [8] appears, read: at 50.0 µM (retest, dose inferred, filed as 5.0).

The record followed here is PubChem BioAssay (NCI).

About 79,000 compounds went through this panel and 15% of them were active in at least one assay; those are over-represented in the sample as a whole. Values without a mark were called inactive. Calls of active or inactive are those of the source. No stated cut-off is given here; in the data, active means growth inhibition above about 70%; inactive means the rest.

As for `O[Si](O)(c1ccccc1)c1ccccc1`, the growth inhibition in assay [1] (setting [7]) was 13%; in assay [1] (setting [8]), 92% (active); in assay [1] (at 50.0 µM), 96.2% (active); in assay [2] (setting [7]) it was 7%; in assay [2] (setting [8]), 92% (active); in assay [2] (at 50.0 µM), 93% (active). For the same compound, the growth inhibition in assay [3] (setting [7]) is 10%; in assay [3] (setting [8]), 92% (active); in assay [3] (at 50.0 µM), 95.8% (active); in assay [4] (setting [7]), 0%; in assay [4] (setting [8]), 88% (active); in assay [4] (at 50.0 µM), 90.2% (active). Besides, the growth inhibition in assay [5] (setting [7]) is 12%; in assay [5] (setting [8]) it was 95% (active); in assay [5] (at 50.0 µM), 95.8% (active).
Regarding `O=C(O)CCCCCCCCC(=O)O.[Ag]`, the growth inhibition in assay [1] (setting [7]) is 99% (active); in assay [1] (setting [8]), 99% (active); in assay [1] (at 50.0 µM) it was 90.2% (active); in assay [2] (setting [7]), 99% (active); in assay [2] (setting [8]), 99% (active); in assay [2] (at 50.0 µM) it was 93% (active). The growth inhibition in assay [3] (setting [7]) was 100% (active); in assay [3] (setting [8]), 99% (active); in assay [3] (at 50.0 µM) it was 93.8% (active); in assay [4] (setting [7]), 70% (active); in assay [4] (setting [8]), 99% (active); in assay [4] (at 50.0 µM) it was 92.2% (active). Besides, the growth inhibition in assay [6] (setting [7]) was 99% (active); in assay [6] (setting [8]), 99% (active); in assay [6] (at 50.0 µM), 92.5% (active); in assay [5] (setting [7]), 99% (active); in assay [5] (setting [8]) it was 99% (active); in assay [5] (at 50.0 µM), 91.5% (active).
For the compound `OB1c2ccccc2CCc2ccccc21`, the growth inhibition in assay [1] (setting [7]) is -4%; in assay [1] (setting [8]) it was 99% (active); in assay [1] (at 50.0 µM), 99.3% (active); in assay [2] (setting [7]), -7%; in assay [2] (setting [8]), 99% (active); in assay [2] (at 50.0 µM), 99.5% (active). For the same compound, the growth inhibition in assay [3] (setting [7]) is -4%; in assay [3] (setting [8]), 99% (active); in assay [3] (at 50.0 µM) it was 99.5% (active); in assay [4] (setting [7]) it was -13%; in assay [4] (setting [8]), 98% (active); in assay [4] (at 50.0 µM), 96.6% (active). Moreover, the growth inhibition was -25% in assay [6] (setting [7]); 99% (active) in assay [6] (setting [8]); 99.2% (active) in assay [6] (at 50.0 µM); -2% in assay [5] (setting [7]); 99% (active) in assay [5] (setting [8]); 99% (active) in assay [5] (at 50.0 µM).
As for `CCCCCCCCCCCCCCCC(=O)N1CC[N+](C)(C)CC1`, the growth inhibition in assay [1] (setting [7]) was 34%; in assay [1] (setting [8]), 99% (active); in assay [1] (at 50.0 µM), 99.3% (active); in assay [2] (setting [7]), 5%; in assay [2] (setting [8]), 100% (active); in assay [2] (at 50.0 µM), 99.6% (active). Besides, the growth inhibition in assay [3] (setting [7]) was 73% (active); in assay [3] (setting [8]), 99% (active); in assay [3] (at 50.0 µM), 60%; in assay [4] (setting [7]), 5%; in assay [4] (setting [8]) it was 99% (active); in assay [4] (at 50.0 µM), 98.2% (active). The growth inhibition in assay [6] (setting [7]) is 16%; in assay [6] (setting [8]), 99% (active); in assay [6] (at 50.0 µM), 99.2% (active); in assay [5] (setting [7]) it was -34%; in assay [5] (setting [8]) it was 99% (active); in assay [5] (at 50.0 µM) it was 99.5% (active).
Regarding `c1ccc2c(Nc3ccc(Oc4ccc(Nc5c6ccccc6nc6ccccc56)cc4)cc3)c3ccccc3nc2c1`, the growth inhibition in assay [1] (setting [7]) is 50%; in assay [1] (setting [8]) it was 99% (active); in assay [1] (at 50.0 µM), 82.8% (active); in assay [2] (setting [7]), 8%; in assay [2] (setting [8]), 100% (active); in assay [2] (at 50.0 µM), 6.6%. Also, the growth inhibition in assay [3] (setting [7]) is 31%; in assay [3] (setting [8]), 99% (active); in assay [3] (at 50.0 µM), -22.9%; in assay [4] (setting [7]), 6%; in assay [4] (setting [8]), 99% (active); in assay [4] (at 50.0 µM) it was 6.45%. Moreover, the growth inhibition was 10% in assay [6] (setting [7]); 99% (active) in assay [6] (setting [8]); -1.8% in assay [6] (at 50.0 µM); 20% in assay [5] (setting [7]); 99% (active) in assay [5] (setting [8]); 10.3% in assay [5] (at 50.0 µM).
As for `Cc1c(F)c(C)c(C(=O)O)c(C)c1F`, the growth inhibition in assay [1] (setting [7]) is 26%; in assay [1] (setting [8]) it was 99% (active); in assay [1] (at 50.0 µM), 99.4% (active); in assay [2] (setting [7]), 27%; in assay [2] (setting [8]) it was 98% (active); in assay [2] (at 50.0 µM), 99.5% (active). Also, the growth inhibition in assay [3] (setting [7]) is 20%; in assay [3] (setting [8]), 99% (active); in assay [3] (at 50.0 µM), 99.5% (active); in assay [4] (setting [7]) it was 8%; in assay [4] (setting [8]), 99% (active); in assay [4] (at 50.0 µM), 99.2% (active). Besides, the growth inhibition is 27% in assay [5] (setting [7]), 100% (active) in assay [5] (setting [8]) and 99.6% (active) in assay [5] (at 50.0 µM).
In the case of `Cc1c(Cl)cc2[nH]c(C(F)(F)F)nc2c1Cl`, the growth inhibition in assay [1] (setting [7]) is 3%; in assay [1] (setting [8]) it was 66%; in assay [1] (at 50.0 µM) it was 63%; in assay [2] (setting [7]) it was 8%; in assay [2] (setting [8]), 76% (active); in assay [2] (at 50.0 µM), 75.2% (active). The growth inhibition in assay [3] (setting [7]) was 3%; in assay [3] (setting [8]), 79% (active); in assay [3] (at 50.0 µM) it was 71.2% (active); in assay [4] (setting [7]), 10%; in assay [4] (setting [8]), 71% (active); in assay [4] (at 50.0 µM), 65.1%. The growth inhibition is 2% in assay [6] (setting [7]); 56% in assay [6] (setting [8]); 41.5% in assay [6] (at 50.0 µM); 3% in assay [5] (setting [7]); 72% (active) in assay [5] (setting [8]); 70.5% (active) in assay [5] (at 50.0 µM).
As to `Fc1ccc2[nH]ccc2c1`, the growth inhibition in assay [1] (setting [7]) was 9%; in assay [1] (setting [8]) it was 41%; in assay [1] (at 50.0 µM) it was 55.5%; in assay [2] (setting [7]), -22%; in assay [2] (setting [8]), 13%; in assay [2] (at 50.0 µM), 28.8%. Besides, the growth inhibition in assay [3] (setting [7]) was 5%; in assay [3] (setting [8]) it was 19%; in assay [3] (at 50.0 µM), 60.6%; in assay [4] (setting [7]), 9%; in assay [4] (setting [8]), 47%; in assay [4] (at 50.0 µM), 34.4%. The figures for the growth inhibition in assay [5] (setting [7]), in assay [5] (setting [8]) and in assay [5] (at 50.0 µM) were -19%, 44% and 49.3%, respectively.
In the case of `O=C(CCC(NC(=O)OCc1ccccc1)C(=O)OCc1ccccc1)NC(CSCc1ccccc1)C(=O)NCC(=O)Oc1c(Cl)c(Cl)c(Cl)c(Cl)c1Cl` (stereo not drawn), the growth inhibition is 8% in assay [1] (setting [7]); 51% in assay [1] (setting [8]); 31% in assay [1] (at 50.0 µM); 9% in assay [2] (setting [7]); 32% in assay [2] (setting [8]); 28.8% in assay [2] (at 50.0 µM). Moreover, the growth inhibition was 7% in assay [3] (setting [7]); 35% in assay [3] (setting [8]); 64.2% in assay [3] (at 50.0 µM); -7% in assay [4] (setting [7]); 48% in assay [4] (setting [8]); 45% in assay [4] (at 50.0 µM). For the same compound, the growth inhibition in assay [6] (setting [7]) was 3%; in assay [6] (setting [8]) it was 59%; in assay [6] (at 50.0 µM) it was 18.8%; in assay [5] (setting [7]) it was 8%; in assay [5] (setting [8]) it was 54%; in assay [5] (at 50.0 µM), 60.7%.
